From PubChem BioAssay
The entries come from a sample that favours hits as a whole.
Chlamy TAG: increases triacylglycerol in Chlamydomonas reinhardtii. Chlamydomonas reinhardtii TAG, Nile Red fluorescence, 72 h. calls only at 10 µM (by protocol). actives 0.84% (n = 44,000); call rule not given here;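 also: hits raise Nile Red signal meaning more stored TAG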
Of the large screens only hits and unclear results are named; the others gave an inactive call.

COc1cc2c(cc1OC)CN(Cc1ccc([N+](=O)[O-])cc1)CC2	none
O=C(O)C1C2C=CC(O2)C1C(=O)Nc1ccccc1F (stereo not given)	Chlamy TAG active
OC1CCCN(Cc2ccc3c(c2)Cc2ccccc2-3)C1 (stereo not given)	none
O=C(Nc1ccc(I)cc1)C1CCN(C(=O)c2ccc(Cl)cc2)CC1	none
O=C1c2ccccc2C(=O)N1CC1c2ccccc2CCN1C(=O)C12CC3CC(CC(C3)C1)C2 (stereo not given)	none
Fc1ccccc1COc1ccc(-c2nn[nH]n2)cc1	none
CCN1C(=O)CC(N2CCN(c3ccc(Cl)cc3)CC2)C1=O (stereo not given)	none
Oc1ccc(-c2[nH]ncc2-c2ccccc2)c(O)c1O	none
Cc1c(Cl)cccc1NC(=O)C12CC3CC(CC(C3)C1)C2	none
Cc1cccc(C(=O)Nc2ccc(NC(=O)c3ccc(NC(=O)c4cccc(C)c4)cc3)cc2)c1	none
Cc1cc2nn(-c3ccccc3)nc2cc1NC(=O)c1ccc([N+](=O)[O-])c(C)c1	none
O=C(COc1ccc(Cl)cc1)Nc1nccs1	none
CC(=O)N(C1=C(N(C)C)C(=O)c2ccccc2C1=O)c1ccc(Cl)c(Cl)c1	Chlamy TAG active
Clc1ccc(OCCOCCN2CCOCC2)cc1Cl	none
CSc1ccc(S(=O)(=O)NCc2ccncc2)cc1	none
O=S(=O)(c1ccc(F)cc1)N1CCN(C2CCCCC2)CC1	Chlamy TAG active
Cc1ccc(NC(=O)C(=O)NCCc2ccc(Cl)cc2)cc1C	none
CCN(CC)c1cc(C)nc(N)n1	Chlamy TAG active
O=C(Oc1ccc(OC(=O)N2CCOCC2)cc1)N1CCOCC1	none
COc1ccc(NC(=O)Cc2ccc(F)cc2)cc1	none
COc1ccc(CN2CCCN(C)CC2)c(OC)c1	none
CCOc1ccc(Nc2cc(C)nc(N3CCOCC3)n2)cc1	none
Cc1c(NC(=O)c2ccc(I)cc2[N+](=O)[O-])c(=O)n(-c2ccccc2)n1C	none
O=C(Nc1ccccc1[N+](=O)[O-])c1ccncc1	none
COc1ccc(OC)c(NC(=O)CN(Cc2ccc(F)cc2)S(=O)(=O)c2ccc(C)cc2)c1	none
CC(C)(Oc1ccc(Cl)cc1)C(=O)N1CCN(c2cccc(Cl)c2)CC1	none
CCc1c(C)sc(N2C(=O)C3C4CCC(O4)C3C2=O)c1C(N)=O (stereo not given)	none
Cc1ccc(C)c(N(CC(=O)Nc2ccccc2C(=O)N2CCCC2)S(C)(=O)=O)c1	none
CCc1ccc(CN2CCCC(CO)C2)cc1 (stereo not given)	none
CCCCNc1cc(C)nc(N2CCOCC2)n1	Chlamy TAG active
CCOc1ccc(C(=O)NCCNC(=O)c2ccc(OCC)cc2)cc1	Chlamy TAG active
O=[N+]([O-])c1ccc(CN2CCCCC2)cc1	none
Cc1cccc(-c2cc(NC(=O)c3ccccc3[N+](=O)[O-])n[nH]2)c1	none
CCCN1CCC(N2CCN(S(=O)(=O)c3ccc(F)cc3)CC2)CC1	none
Cc1ccc2nc(SCc3ccccc3)c(C=O)c(=O)n2c1	Chlamy TAG active
CCc1ccccc1NC(=O)[C@@H]1C[C@@H]1c1ccccc1	none
COCCNS(=O)(=O)c1cc(Cl)ccc1OC	Chlamy TAG active
CC1CCCCN1S(=O)(=O)c1ccc(C(=O)Nc2ccc([N+](=O)[O-])cc2)cc1 (stereo not given)	none
O=C(c1ccccc1)N1CCN(Cc2ccncc2)CC1	none
CN1CCCN(Cc2cccc(Br)c2)CC1	none
COc1cc(C)c(CN2CCCN(C)CC2)cc1C	Chlamy TAG active
CN1CCN(c2ncnc3sc4c(c23)CCCC4)CC1	none
Cc1ccc(C(=O)NC(C)C2CC3CCC2C3)s1 (stereo not given)	Chlamy TAG active
O=C(c1ccccc1[N+](=O)[O-])N1CCN(c2cccc(Cl)c2)CC1	none
CCC(C)c1ccccc1OCCOCCN1CCOCC1 (stereo not given)	Chlamy TAG active
COc1ccc(N2CCN(Cc3cccs3)CC2)cc1	none
O=C(Cc1ccccc1)N1CCN(S(=O)(=O)c2ccc(F)cc2)CC1	none
c1cc2c(cc1CNc1ccc3c(c1)CCC3)OCO2	none
COc1ccccc1CN1CCN(Cc2ccc3c(c2)OCO3)CC1	none
O=C(NCc1ccc(Cl)cc1)C(=O)Nc1ccccc1	none
CN1CCN(CC(O)COc2ccc(Cl)cc2Cl)CC1 (stereo not given)	none
Cc1ccccc1NC(=O)C(=O)NCC(C)O (stereo not given)	none
Cc1ccc([N+](=O)[O-])cc1NC(=O)CC(C)c1ccccc1 (stereo not given)	none
CNC(=O)CN(C)S(=O)(=O)c1ccc(Cl)cc1	none
CC(C)c1ccc(N(CC(=O)NCc2ccccn2)S(C)(=O)=O)cc1	none
O=C(Nc1ccccn1)c1ccc(NC(=O)C2CC=CCC2C(=O)O)cc1 (stereo not given)	none
COc1ccc(C(=O)N2CCN(C3C4CC5CC(C4)CC3C5)CC2)cc1 (stereo not given)	none
COc1ccc(/C=C(/C#N)c2nc(-c3ccc(Br)cc3)cs2)cc1OC	none
O=C(Nc1nncs1)C1CC1c1ccccc1 (stereo not given)	none
COc1cc2c(cc1OC)CN(Cc1ccc(N(C)C)cc1)CC2	none
CCN1CCN(C(=O)c2ccc(C(C)(C)C)cc2)CC1	Chlamy TAG active
Cc1ccc(C)c(N2CCN(C(=O)C3CCC3)CC2)c1	none
C=CCNC(=O)c1cccc([N+](=O)[O-])c1	none
OC(COCCC12CC3CC(CC(C3)C1)C2)CN1CCOCC1 (stereo not given)	none
